Assay results: PubChem BioAssay AID588856 (National Center for Advancing Translational Sciences (NCATS), 2011)
Screen size: about 410,000 compounds; about 3,100 (0.76%) were called active. What follows is part of a selection rich in actives, with near analogues and random picks from the rest. Values without a mark were called inactive. Calls come from the whole dose curve; as a rule, active = well fitted cell-killing curve with a large enough effect; inactive = no such curve, though single readings can be large or run the other way.
Potency is the fitted concentration of half-maximal effect.

Experiment: qHTS for Inhibitors of TGF-b: Cytotox Counterscreen
Conditions: HepG2 CAGA-GFP viability, ATP luminescence, 18 h; series mostly up to 46.1 µM; activity change, negative = cytotoxicity: at the top concentration
Text: TGF-b is a main component in the TGF-b signaling pathway which plays diverse roles in cellular and development pathways. TGF-b is mediated by transcription factors called "Smads". Although the Smad-dependent pathway is the primary canonical TGF-b signaling mode, TGF-b1 can also activate alternative signaling pathways, including those involving MAPK (ERK, JNK and p38). This interaction may mediate or enhance Smad-dependent responses, or can exert Smad-independent effects. The complexity of this signaling cascade allows the TGF-b superfamily to perform unique, overlapping or redundant functions. We believe that targeting the TGF-beta pathway at the Smad-transcription factor level may eliminate the consequences of disrupting the entire pathway and offer specificity without affecting other signaling pathways. Smad3 is the primary transducer of TGF-b's signals and Smad3 regulates many functions attributed to TGF-b signaling. We hypothesize that Smad3 inhibitors will selectively eliminate Smad3-specific TGF-beta signals without undesired off-target effects. We aim to identify Smad3-small molecule antagonists using a quantitative high throughput screening (qHTS) approach.
A high-throughput assay was developed to screen the NIH Molecular Libraries Small Molecule Repository (MLSMR). This is a cell based assay, where TGF-b is tagged with GFP. This is a counterscreen that evaluates the cytotoxicity of the compounds that were screened in the primary cell-based screen (AID 588855).
MH087449NIH Chemical Genomics Center [NCGC]
NIH Molecular Libraries Probe Centers Network [MLPCN]
Assay Submitter (PI): Sushil Rane, National Institute of […]
Suspensions of trypsinized HEPG2 CAGA-GFP cells were dispensed into white, tissue culture-treated, solid 1536-well plates at 5uL/well (1000 cells/well final concentration) in DMEM medium supplemented with 1% FBS. Plates were incubated at 37 degrees C for 2 hours, after which 23 nL of compounds or DMSO were delivered to each well using a pin tool. One uL of recombinant TGF-beta in DMEM (1% FBS) was then dispensed (500 pg/mL final concentration), and plates were incubated at 37 degrees C for 18 hours. Two uL of CellTiter Glo (Promega), a luminescence-based viability reagent, was dispensed, followed by a 10 minute room temperature incubation. The plates were then measured on a PerkinElmer ViewLux plate reader for luminescence (clear filter) using a 5 second exposure. The %Activity was determined from the corrected luminescence values. Wells containing media only (no cells) were used to normalize %Activity of identified toxic compounds; media-only wells corresponded to 100%Activity (complete cell-killing), while DMSO-dosed cell controls were used to normalize 0%Activity (no toxicity).
Concentration-response curves were fitted to the signals arising from the resulting luminescence. The concentration-effect curves were then classified based on curve quality (r2), response magnitude and degree of measured activity, and compounds were subsequently categorized based on their curve class.
With `O=C(NCc1nnnn1-c1ccc(Cl)cc1)c1ccc([N+](=O)[O-])o1` the “activity change, negative = cytotoxicity” value was -116%.
For `O=C1C[C@H]2C=CCc3cccc(c32)CN1Cc1ccccc1`, the “activity change, negative = cytotoxicity” value was -36.9%.
For `CCN1CCN(c2cc(C)c3cc(NC(=O)c4cc(Cl)ccc4OC)ccc3n2)CC1`, the Potency was 11.2 µM (active).
With `CCOc1cccc(C(=O)Nc2nnc(S(=O)(=O)N(C)c3ccc(C)cc3)s2)c1` the “activity change, negative = cytotoxicity” value was -6.76%.
For `COc1ccccc1CNC(=O)c1cc(-c2cc(Cl)ccc2C)n[nH]1`, the “activity change, negative = cytotoxicity” value was -28.1%.
For `CCOC(=O)C1CCC(CN(Cc2ccc(OC)cc2)S(=O)(=O)c2ccc(F)c(C(=O)Nc3cc(C)ccc3C)c2)CC1` (configuration not stated), the “activity change, negative = cytotoxicity” value was -1.68%.
With `O=C(COC(=O)c1ccccc1OCCOc1ccccc1)Nc1cccc(Br)c1` the “activity change, negative = cytotoxicity” value was -16.2%.
With `O=C(CSc1nc2nccnc2c(=O)n1CCc1c[nH]c2ccccc12)Nc1ccccc1F` the “activity change, negative = cytotoxicity” value was -24.6%.
In the case of `C/C(=N\NC(=O)CC(C)C)c1c(C(F)(F)F)[nH]n(-c2nc3ccccc3s2)c1=O`, the Potency is reported as 10 µM (active).
In the case of `COc1ccc(NC(=O)C(=O)NCc2ccco2)cc1`, the “activity change, negative = cytotoxicity” value is reported as 7.02%.
For `Brc1nc2ncnc(NCc3ccco3)c2[nH]1`, the “activity change, negative = cytotoxicity” value was -23.3%.
For `CN1CCN(c2oc(-c3ccc(COc4ccc(Cl)cc4)o3)nc2C#N)CC1`, the “activity change, negative = cytotoxicity” value was -30%.
In the case of `N#C/C(=C\c1ccccc1F)c1nc2ccccc2c(=O)[nH]1`, the “activity change, negative = cytotoxicity” value is reported as -15%.
With `Cc1ccc2nc(NC(=O)c3nc(SCc4ccccc4F)ncc3Cl)sc2c1` the “activity change, negative = cytotoxicity” value was 7.36%.
In the case of `COc1cc(-c2cc3n(C)c(C)c(CCC(=O)Nc4ccc(F)cc4)c(=O)n3n2)cc(OC)c1OC`, the “activity change, negative = cytotoxicity” value is reported as 2.54%.
For `CCCCc1nn2c(=O)cc(COC(=O)c3cccc(NC(=O)COc4ccccc4)c3)nc2s1`, the “activity change, negative = cytotoxicity” value was -3.96%.
In the case of `O=C(N[C@@H]1C/C=C\C[C@@H](CC(=O)N(CCO)Cc2ccccc2)C(=O)N[C@H](Cc2ccccc2)COC1=O)OCC1c2ccccc2-c2ccccc21`, the “activity change, negative = cytotoxicity” value is reported as -12.3%.
For `CCCc1nc2scc(-c3ccc(C)cc3)c2c(=O)n1N`, the “activity change, negative = cytotoxicity” value was 26.8%.
With `Cc1onc(-c2ccc(F)cc2F)c1C(=O)Nc1cccc(C(F)(F)F)c1` the “activity change, negative = cytotoxicity” value was -16.8%.
In the case of `CC(C)(C)n1ncc2c(=O)n(Cc3ccc(C(=O)c4ccccc4)cc3)cnc21`, the “activity change, negative = cytotoxicity” value is reported as 0.159%.
In the case of `ClC/C=C/C[n+]1ccccc1Cl`, the “activity change, negative = cytotoxicity” value is reported as -6.94%.
In the case of `CCOC(=O)CSc1nc2c(c(=O)n(Cc3ccccc3Cl)c(=O)n2C)n1C`, the “activity change, negative = cytotoxicity” value is reported as -17.5%.
With `COc1ccc(Cl)cc1NC(=O)C(C)Sc1nc2c(c(=O)[nH]1)CCCC2` (configuration not stated) the “activity change, negative = cytotoxicity” value was -11.4%.
With `O=C(NCc1ccccn1)[C@]1(C(F)(F)F)C[C@H](CCc2ccccc2)CCCO1` the “activity change, negative = cytotoxicity” value was -0.451%.
In the case of `Cc1ccc(S(=O)(=O)Oc2ccc(/C=N/NC(=O)c3c(Cl)cnn3C)cc2)cc1`, the Potency is reported as “inactive”.
For `SCc1nc2ccc(Cl)cc2[nH]1`, the “activity change, negative = cytotoxicity” value was -19.2%.
For `CC(C)Cn1c(=O)c2ccccc2n2c(-c3cccc(Cl)c3)nnc12`, the “activity change, negative = cytotoxicity” value was -27.9%.
With `CC1(C)Cc2ccccc2-c2c[nH]c(=O)n21` the “activity change, negative = cytotoxicity” value was -4.31%.
In the case of `COc1cc(/C=C/C(=O)OCC(=O)Nc2cccc(Oc3ccccc3)c2)ccc1O`, the “activity change, negative = cytotoxicity” value is reported as 3.37%.
With `CCOc1ccc(Nc2nc3c(S(=O)(=O)c4cccc(Cl)c4)nnn3c3ccsc23)cc1` the “activity change, negative = cytotoxicity” value was -14.5%.
With `OC[C@@H]1O[C@H](n2cnc3c(SCc4ccccc4)ncnc32)[C@H](O)[C@H]1O` the “activity change, negative = cytotoxicity” value was -22.8%.
In the case of `CC(NC(=O)CCc1cn(Cc2ccccc2Cl)c2ccccc12)c1ccccc1` (configuration not stated), the “activity change, negative = cytotoxicity” value is reported as -40.5%.
In the case of `Cc1ccc(C)c2sc(NC(=O)c3ccc(S(=O)(=O)N4CCCC4)cc3)nc12`, the “activity change, negative = cytotoxicity” value is reported as -17.3%.
In the case of `COc1ccc(CNC(=O)c2cc3c(-c4ccccc4F)nn(C)c3s2)c(OC)c1`, the “activity change, negative = cytotoxicity” value is reported as -22.9%.
With `O=C(/C=C/Sc1ncn[nH]1)c1ccc(Cl)cc1` the Potency was 12.6 µM (active).
For `O=[N+]([O-])c1ccc(/C=C/c2ccc3cccnc3c2)cc1`, the “activity change, negative = cytotoxicity” value was -53.7%.
In the case of `O=S(=O)(c1ccc(Cl)cc1)c1nc(-c2ccccc2F)oc1NCCN1CCOCC1`, the “activity change, negative = cytotoxicity” value is reported as 16.4%.
With `Cc1nnc(NC(=O)CSc2nccn2-c2cccc(C)c2C)s1` the “activity change, negative = cytotoxicity” value was -20.3%.
With `CCOc1ccc(N(Cc2ccccc2)C(=O)c2nc(SCC)ncc2Cl)cc1` the “activity change, negative = cytotoxicity” value was -60.2%.
With `CC(C)c1ccc2c(c1)c(SC(C)(C)C)c(CC(C)(C)C(=O)O)n2Cc1ccc(Cl)cc1` the Potency was 10 µM (active).
With `O=C(CC(O)(C(F)(F)F)C(F)(F)F)Nc1ccc(Cl)c(Cl)c1` the Potency was 10 µM (active).
For `CCCC[C@@H]1CN=C(N)N1CCc1cc(C(F)(F)F)cc(C(F)(F)F)c1`, the Potency was 15.8 µM (active).
In the case of `Cc1cccc(CN2Cc3cccc4c3[C@H](C=CC4)CC2=S)c1`, the “activity change, negative = cytotoxicity” value is reported as -24%.
In the case of `COc1ccc(C(=O)/C=C/c2cccnc2)c(OC)c1`, the Potency is reported as 15.8 µM (active).
With `CC(=O)Nc1c(C)nn(-c2ccccc2)c1N1CCC(C(=O)Nc2cc(Cl)ccc2C)CC1` the “activity change, negative = cytotoxicity” value was -7.86%.
For `Oc1ccccc1C1=NN(c2ccccc2)C(c2ccccc2)C1` (configuration not stated), the Potency was 10 µM (active).
For `CCOc1ccc(OCC)c(NS(=O)(=O)c2ccc3[nH]c(=O)ccc3c2)c1`, the “activity change, negative = cytotoxicity” value was -16%.
